The values that follow come from ChEMBL document CHEMBL1961873, “Compounds: GSK PKIS; Assays: Nanosyn kinase panel” (2012).

Test [1] concerns the target Mitogen-activated protein kinase kinase kinase kinase 4 (Homo sapiens) (UniProt O95819). The conditions noted are these: at 1 µM.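 Also: reported figure is an averaged inhibition value.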
For test [2], the target named is Dual specificity mitogen-activated protein kinase kinase 1 (Homo sapiens) (UniProt Q02750). The conditions noted are these: at 0.1 µM.
Test [3] shares this target. The conditions noted are these: at 1 µM.
Test [4] addresses Misshapen-like kinase 1 (Homo sapiens) (UniProt Q8N4C8). The conditions noted are these: at 0.1 µM.
Test [5] has the same target. The conditions noted are these: at 1 µM.
Test [6] addresses T1, Serine/threonine-protein kinase 4 (Homo sapiens) (UniProt Q13043).
T1 sequence (whole entry): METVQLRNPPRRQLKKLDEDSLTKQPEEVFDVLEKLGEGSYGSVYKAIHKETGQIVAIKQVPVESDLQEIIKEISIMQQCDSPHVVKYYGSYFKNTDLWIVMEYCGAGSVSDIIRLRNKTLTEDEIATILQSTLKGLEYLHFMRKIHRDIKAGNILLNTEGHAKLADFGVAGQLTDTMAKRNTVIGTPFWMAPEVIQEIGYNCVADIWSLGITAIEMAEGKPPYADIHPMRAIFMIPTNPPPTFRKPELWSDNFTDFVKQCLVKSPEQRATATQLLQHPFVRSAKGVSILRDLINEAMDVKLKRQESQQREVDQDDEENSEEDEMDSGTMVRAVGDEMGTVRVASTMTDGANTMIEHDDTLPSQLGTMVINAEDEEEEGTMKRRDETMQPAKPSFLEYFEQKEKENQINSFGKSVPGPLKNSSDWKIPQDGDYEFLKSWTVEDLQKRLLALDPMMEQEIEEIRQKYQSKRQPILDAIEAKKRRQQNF
The conditions noted are these: at 0.1 µM.

For test [7], the target named is T1, Serine/threonine-protein kinase 4 (Homo sapiens). The conditions noted are these: at 1 µM.
Test [8] deals with T2, Serine/threonine-protein kinase 3 (Homo sapiens) (UniProt Q13188).
T2 sequence (whole entry): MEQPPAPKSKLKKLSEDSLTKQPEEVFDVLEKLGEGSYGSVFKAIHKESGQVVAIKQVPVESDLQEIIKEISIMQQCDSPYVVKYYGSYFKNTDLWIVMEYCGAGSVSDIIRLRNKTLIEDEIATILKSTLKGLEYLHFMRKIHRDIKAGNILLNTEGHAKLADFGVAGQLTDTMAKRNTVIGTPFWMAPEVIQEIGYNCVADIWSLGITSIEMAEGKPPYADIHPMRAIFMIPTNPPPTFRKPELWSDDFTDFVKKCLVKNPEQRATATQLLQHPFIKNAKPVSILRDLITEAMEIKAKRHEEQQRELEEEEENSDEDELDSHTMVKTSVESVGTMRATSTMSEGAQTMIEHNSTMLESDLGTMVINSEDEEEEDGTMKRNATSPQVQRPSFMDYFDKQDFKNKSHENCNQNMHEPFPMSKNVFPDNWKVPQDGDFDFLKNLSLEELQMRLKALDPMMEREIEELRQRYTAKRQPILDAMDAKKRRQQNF
The conditions noted are these: at 0.1 µM.

For test [9], the target named is T2, Serine/threonine-protein kinase 3 (Homo sapiens). The conditions noted are these: at 1 µM.
Test [10] addresses Serine/threonine-protein kinase 26 (Homo sapiens) (UniProt Q9P289). The conditions noted are these: at 0.1 µM.

Chain of Dual specificity mitogen-activated protein kinase kinase 1 (Homo sapiens) (Q02750 whole entry): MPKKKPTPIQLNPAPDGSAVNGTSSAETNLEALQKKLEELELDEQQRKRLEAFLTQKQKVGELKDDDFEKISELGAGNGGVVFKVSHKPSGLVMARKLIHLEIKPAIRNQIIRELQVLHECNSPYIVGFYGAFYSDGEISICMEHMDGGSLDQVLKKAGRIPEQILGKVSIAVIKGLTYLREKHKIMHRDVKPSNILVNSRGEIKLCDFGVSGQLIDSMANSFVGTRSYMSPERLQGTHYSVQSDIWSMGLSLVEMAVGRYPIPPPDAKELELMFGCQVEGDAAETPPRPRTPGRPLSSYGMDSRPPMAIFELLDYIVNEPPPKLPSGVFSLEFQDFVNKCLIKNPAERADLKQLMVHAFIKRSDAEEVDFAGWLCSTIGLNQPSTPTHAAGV
Chain of Misshapen-like kinase 1 (Homo sapiens) (Q8N4C8 whole entry, looked up): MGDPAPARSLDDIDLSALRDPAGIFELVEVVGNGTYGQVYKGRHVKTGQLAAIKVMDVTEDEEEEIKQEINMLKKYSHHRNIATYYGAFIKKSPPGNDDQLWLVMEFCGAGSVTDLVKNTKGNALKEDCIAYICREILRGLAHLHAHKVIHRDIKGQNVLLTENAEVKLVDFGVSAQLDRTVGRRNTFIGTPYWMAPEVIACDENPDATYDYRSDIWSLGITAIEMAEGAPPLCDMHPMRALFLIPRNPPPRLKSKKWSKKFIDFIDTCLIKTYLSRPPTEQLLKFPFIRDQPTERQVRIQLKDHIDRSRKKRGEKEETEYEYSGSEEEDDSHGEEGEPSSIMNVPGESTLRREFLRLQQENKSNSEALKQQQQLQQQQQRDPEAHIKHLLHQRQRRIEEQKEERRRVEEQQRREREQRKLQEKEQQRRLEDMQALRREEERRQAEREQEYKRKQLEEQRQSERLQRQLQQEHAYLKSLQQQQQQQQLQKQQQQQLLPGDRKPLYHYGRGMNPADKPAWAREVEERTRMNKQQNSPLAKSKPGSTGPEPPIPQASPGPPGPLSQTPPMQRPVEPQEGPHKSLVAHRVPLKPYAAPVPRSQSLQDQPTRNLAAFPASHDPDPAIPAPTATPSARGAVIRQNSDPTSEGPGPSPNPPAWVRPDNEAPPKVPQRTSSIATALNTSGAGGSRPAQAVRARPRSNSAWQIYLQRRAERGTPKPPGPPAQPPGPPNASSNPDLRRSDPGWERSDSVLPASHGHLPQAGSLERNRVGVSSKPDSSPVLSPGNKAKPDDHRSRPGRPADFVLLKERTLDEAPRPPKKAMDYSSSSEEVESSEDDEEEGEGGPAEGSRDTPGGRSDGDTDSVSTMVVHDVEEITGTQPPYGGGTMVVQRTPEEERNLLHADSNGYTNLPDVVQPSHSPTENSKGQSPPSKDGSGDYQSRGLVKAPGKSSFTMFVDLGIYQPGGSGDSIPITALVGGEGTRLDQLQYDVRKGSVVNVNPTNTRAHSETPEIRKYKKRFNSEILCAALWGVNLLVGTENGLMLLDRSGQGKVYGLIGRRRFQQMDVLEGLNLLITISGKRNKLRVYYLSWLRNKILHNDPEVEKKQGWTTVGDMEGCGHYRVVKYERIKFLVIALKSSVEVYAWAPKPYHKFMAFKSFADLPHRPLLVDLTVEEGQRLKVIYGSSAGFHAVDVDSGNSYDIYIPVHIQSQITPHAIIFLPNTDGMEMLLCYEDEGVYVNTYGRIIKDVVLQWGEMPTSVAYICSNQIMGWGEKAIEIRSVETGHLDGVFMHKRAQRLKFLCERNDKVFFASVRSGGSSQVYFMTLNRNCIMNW
Chain of Mitogen-activated protein kinase kinase kinase kinase 4 (Homo sapiens) (O95819 2-1239 limits assumed): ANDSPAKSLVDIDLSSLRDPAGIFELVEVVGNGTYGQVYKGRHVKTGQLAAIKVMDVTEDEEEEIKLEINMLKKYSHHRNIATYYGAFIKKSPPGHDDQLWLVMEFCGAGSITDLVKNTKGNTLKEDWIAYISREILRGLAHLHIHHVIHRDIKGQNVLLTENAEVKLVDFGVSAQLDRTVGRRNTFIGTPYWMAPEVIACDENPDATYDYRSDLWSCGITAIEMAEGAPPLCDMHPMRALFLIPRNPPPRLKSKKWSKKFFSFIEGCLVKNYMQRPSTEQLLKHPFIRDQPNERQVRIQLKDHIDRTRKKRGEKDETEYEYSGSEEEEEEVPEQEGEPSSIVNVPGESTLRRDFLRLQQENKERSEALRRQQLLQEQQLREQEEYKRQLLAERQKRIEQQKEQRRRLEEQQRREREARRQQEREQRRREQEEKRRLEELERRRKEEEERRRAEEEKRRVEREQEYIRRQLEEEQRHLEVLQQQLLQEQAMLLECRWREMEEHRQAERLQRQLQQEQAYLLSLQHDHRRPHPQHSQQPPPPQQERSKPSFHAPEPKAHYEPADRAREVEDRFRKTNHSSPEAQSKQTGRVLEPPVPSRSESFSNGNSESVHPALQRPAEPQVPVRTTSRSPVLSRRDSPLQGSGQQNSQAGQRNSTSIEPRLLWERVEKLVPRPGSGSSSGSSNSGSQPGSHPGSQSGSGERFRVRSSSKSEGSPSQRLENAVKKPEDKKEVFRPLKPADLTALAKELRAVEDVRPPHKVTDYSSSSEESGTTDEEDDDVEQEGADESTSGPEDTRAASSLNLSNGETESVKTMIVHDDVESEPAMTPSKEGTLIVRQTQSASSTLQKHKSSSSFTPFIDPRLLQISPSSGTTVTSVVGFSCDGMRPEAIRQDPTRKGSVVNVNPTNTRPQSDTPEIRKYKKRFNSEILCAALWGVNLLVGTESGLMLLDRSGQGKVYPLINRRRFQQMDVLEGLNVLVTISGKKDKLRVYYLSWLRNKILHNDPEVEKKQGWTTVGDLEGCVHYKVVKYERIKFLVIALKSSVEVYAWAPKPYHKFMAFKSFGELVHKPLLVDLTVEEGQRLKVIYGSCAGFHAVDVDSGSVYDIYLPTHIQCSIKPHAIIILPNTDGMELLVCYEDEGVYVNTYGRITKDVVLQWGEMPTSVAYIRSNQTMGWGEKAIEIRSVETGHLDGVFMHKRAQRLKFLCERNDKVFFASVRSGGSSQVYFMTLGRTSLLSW
Chain of Serine/threonine-protein kinase 26 (Homo sapiens) (Q9P289 2-416 limits assumed): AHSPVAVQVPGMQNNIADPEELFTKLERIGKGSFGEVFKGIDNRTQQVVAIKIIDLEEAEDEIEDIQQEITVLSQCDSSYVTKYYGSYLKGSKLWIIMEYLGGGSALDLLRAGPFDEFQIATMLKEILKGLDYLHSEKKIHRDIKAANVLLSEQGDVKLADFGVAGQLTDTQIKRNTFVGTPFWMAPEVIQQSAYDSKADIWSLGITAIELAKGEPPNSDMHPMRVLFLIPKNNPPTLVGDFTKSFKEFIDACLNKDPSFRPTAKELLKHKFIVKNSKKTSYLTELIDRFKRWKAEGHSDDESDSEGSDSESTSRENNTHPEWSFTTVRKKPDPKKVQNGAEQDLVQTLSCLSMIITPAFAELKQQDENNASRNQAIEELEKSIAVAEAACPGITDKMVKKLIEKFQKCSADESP

With `C[C@@H](Oc1cc(-n2cnc3ccc(OC4CCN(C)CC4)cc32)sc1C(N)=O)c1ccccc1Cl`, the inhibition (usually the relative decrease from the control value, in per cent) in [1] came to 7.81%; in test [2], 1.83%; in test [3], 2.54%; in test [4], 6.26%; in test [5] it was 5.92%; in test [6], 4.68%. Besides, the inhibition in test [7] is 19.5%; in [8], 6.85%; in [9], 13.4%; in [10] it was -3.27%.

Take `CN(c1ccc(NC(=O)Nc2c(Cl)cccc2Cl)cc1)c1ccnc(Nc2cccc(CS(C)(=O)=O)c2)n1`: the inhibition came out at 73.4% in test [1]; 5.73% in [2]; 5.34% in test [3]; 21.2% in [4]; 64.5% in [5]; 8.06% in [6]. The inhibition in test [7] turned out to be 17.4%; in [8], 8.37%; in test [9], 11.5%; in test [10], 0.39%.

Consider `COc1ccc2cc(-c3c(-c4ccncc4)nc(-c4ccc(S(C)(=O)=O)cc4C)n3C)ccc2c1`, for which the inhibition came to 14.8% in [1]; 6.08% in [2]; 4.97% in test [3]; 6.31% in test [4]; 13.9% in [5]; 2.82% in [6]. Besides, the inhibition in test [7] was 8.72%; in test [8], 4.72%; in test [9], 12.6%; in test [10], -0.63%.

On to `COc1cccc(-n2cnc3c(N/N=C/c4ccncc4)ncnc32)c1`, for which the inhibition in test [1] was 16.9%; in test [2], -0.13%; in test [3], -0.71%; in test [4], 2.27%; in test [5], 16.9%; in test [6], 3.6%. For the same compound, the inhibition in test [7] amounted to 7.14%; in test [8], 4.46%; in [9] it was 7.42%; in test [10], 0.98%.

On to `COc1cccc(/C=N/Nc2ncnc3c2cnn3-c2cccc(OC)c2)c1`, for which the inhibition in test [1] was determined as 10.8%; in test [2], 3.68%; in [3], 2.66%; in test [4], 5.65%; in [5], 10.9%; in test [6], 2.42%. Also, the inhibition is 3.52% in test [7], 3.29% in test [8], 3.95% in test [9] and -3.41% in [10].

Take `c1ccc(-c2n[nH]cc2-c2ccnc(-c3ccc(OCCN4CCOCC4)cc3)c2)nc1`: the inhibition in [1] was 77.5%; in [2], -0.91%; in test [3], -0.3%; in test [4], 20.2%; in test [5], 69.2%; in test [6] it was 1.73%. Further, the inhibition in [7] is 2.13%; in test [8], 2.06%; in test [9] it was 0.12%; in [10], 5.82%.

`CNC(=O)c1cncc(/C=C/c2c(C)cccc2C)c1`: the inhibition in test [1] is 7.57%; in test [2], -0.07%; in test [3], 0.41%; in test [4], 1.75%; in test [5] it was 3.59%; in test [6], 2.23%. Further, the inhibition in test [7] stood at 3.51%; in test [8], 2.27%; in [9], 2.73%; in test [10], 0.91%.

With `O=C(Nc1n[nH]c2nc(-c3ccco3)ccc12)C1CC1`, the inhibition is 32.1% in [1]; -0.04% in test [2]; 0.75% in test [3]; 3.07% in [4]; 18.1% in test [5]; 1.17% in test [6]. The inhibition in test [7] was 1.95%; in test [8] it was 0%; in [9], -0.23%; in test [10] it was 0.08%.

As for `N#Cc1ccc(Oc2nccc(-c3c(-c4ccc(F)cc4)ncn3C3CCNCC3)n2)cc1`, the inhibition was determined as 5.64% in test [1]; 4.35% in test [2]; 3.84% in test [3]; 6.9% in test [4]; 7.67% in test [5]; 3.35% in test [6]. Further, the inhibition in test [7] is 4.07%; in test [8] it was 5.75%; in test [9], 4.78%; in test [10] it was -1.67%.

For the compound `CCc1cccc(CC)c1/C=C/c1cncc(C(=O)NC)c1`, the inhibition in [1] is 7.49%; in test [2], 2.63%; in test [3], 2.68%; in test [4], 3.66%; in [5], 6.06%; in [6], 5.37%. Further, the inhibition in test [7] is 5.19%; in test [8], 5.6%; in [9], 3.95%; in test [10], -0.96%.

`c1ccc(Oc2ccc(Nc3ncc(-c4ccccc4)o3)cc2)cc1`: the inhibition in test [1] is 6.86%; in test [2] it was 0.88%; in [3], 1.76%; in [4] it was 3.49%; in test [5], 7.84%; in test [6], 1.03%. The inhibition was 1.83% in [7], 0.33% in [8], 0.37% in test [9] and -1.17% in test [10].

As for `NS(=O)(=O)c1ccc(Nc2cc(-c3ccc(O)c(F)c3)n[nH]2)cc1`, the inhibition in [1] was 76.2%; in test [2], -2.69%; in [3], -3.65%; in [4] it was 11.6%; in test [5], 65.7%; in test [6] it was -1.34%. The inhibition in [7] was 12.6%; in [8], -1.84%; in test [9], 9.64%; in test [10] it was 0.95%.

For `COc1ccc2ncn(-c3cc(O[C@H](C)c4ccccc4Cl)c(C(N)=O)s3)c2c1`, the inhibition in [1] was 5.82%; in [2], 2.51%; in test [3], 2.76%; in test [4] it was 5.84%; in test [5], 5.42%; in test [6], 3.89%. Moreover, the inhibition in [7] was 13%; in test [8] it was 6.32%; in test [9], 13.2%; in test [10] it was -2.67%.

Take `O=C1Nc2ccc(I)cc2C1=Cc1cc(Br)c(O)c(Br)c1`: the inhibition in [1] worked out at 83.7%; in test [2], 3.38%; in test [3], 3.62%; in [4], 18.9%; in test [5], 73.2%; in test [6], 3.39%. Besides, the inhibition in test [7] was 17.2%; in test [8], 3.5%; in test [9], 19.5%; in [10], 0.13%.

`Fc1ccc(-c2ncn(CCCN3CCOCC3)c2-c2ccncc2)cc1`: the inhibition in test [1] was 5.83%; in test [2], -0.25%; in test [3], 0.32%; in test [4], 1.73%; in test [5], 2.89%; in test [6], 1.3%. For the same compound, the inhibition in [7] is 4.22%; in test [8], -0.13%; in [9], 2.5%; in test [10], 0.94%.

In the case of `O=C(Nc1n[nH]c2cc(-c3cc(F)ccc3F)ccc12)C1CC1`, the inhibition in test [1] is 58.7%; in [2], 4.62%; in [3], 4.19%; in test [4], 11.6%; in test [5], 45.7%; in [6], 1.85%. In addition, the inhibition in [7] is 4.03%; in [8] it was 2.46%; in test [9], 3.81%; in test [10], -1.29%.

Consider `COc1cc2ncn(-c3cc(OCCc4ccccc4)c(C(N)=O)s3)c2cc1OC`, for which the inhibition in test [1] came out at 26.2%; in test [2], 3.24%; in test [3] it was 2.39%; in test [4] it was 5.52%; in [5] it was 18.8%; in test [6], 2.99%. The inhibition in [7] is 13.6%; in test [8], 2.95%; in [9] it was 11%; in test [10], -1.7%.
